The sample as a whole holds a higher share of hits than the screen did.
NOMO-1 viab – NOMO-1 AML cell viability reduction, primary screen, STK33 inhibitor project, CellTiter-Glo luminescence | AID 2330, 2010 | inhibition, % (concentration not given with the values) | 7.5% of 37,000 active | NOMO-1 AML viability, 72 h; in the data active = inhibition above about 80%; inconclusive = no clear call, values can overlap the other calls
STK33 inh – STK33 kinase inhibitors, primary screen, biochemical, luminescence, ADP-Glo, MBP substrate. Serine/threonine-protein kinase 33 (Homo sapiens), Q9BYT3. 0.44% of 27,000 active. inhibition, % at 12.5 µM; in the data active = inhibition above about 20%; inconclusive = no clear call, values can overlap the other calls
Target sequence (Q9BYT3 whole entry, looked up): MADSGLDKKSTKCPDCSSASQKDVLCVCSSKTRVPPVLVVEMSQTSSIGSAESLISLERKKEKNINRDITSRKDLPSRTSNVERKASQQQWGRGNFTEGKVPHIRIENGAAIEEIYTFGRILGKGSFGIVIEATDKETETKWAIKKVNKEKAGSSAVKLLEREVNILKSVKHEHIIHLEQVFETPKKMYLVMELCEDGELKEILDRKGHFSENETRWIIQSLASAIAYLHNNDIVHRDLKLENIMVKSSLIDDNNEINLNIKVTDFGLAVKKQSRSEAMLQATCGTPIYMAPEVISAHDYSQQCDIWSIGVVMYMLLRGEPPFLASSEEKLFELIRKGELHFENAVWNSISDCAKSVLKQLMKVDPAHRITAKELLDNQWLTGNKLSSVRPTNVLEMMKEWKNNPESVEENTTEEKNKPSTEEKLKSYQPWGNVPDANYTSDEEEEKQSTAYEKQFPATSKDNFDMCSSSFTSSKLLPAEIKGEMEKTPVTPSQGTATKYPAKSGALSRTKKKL
PD-1 reverse act – activators reversing PD-1 mediated T-cell inhibition, primary screen, luminescence, primary human CD4 T cells, PD-L1 beads. CellTiter-Glo 96 h. activation, % (test concentration not listed). 29,000 tested, under 10 active; call rule not given here;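 note: 0% = median vehicle wells and 100% = positive control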
Numbers without * were called inactive; ? = inconclusive; nt = no result shown.

SMILES	NOMO-1 viab	STK33 inh	PD-1 reverse act
C[C@H](CO)N1C[C@H](C)[C@@H](CN(C)Cc2ccc(C(=O)O)cc2)Oc2c(NC(=O)C3CCCCC3)cccc2C1=O	0.4	nt	0.6
COc1ccc(NC(=O)CCCN2C(=O)c3ccccc3C2=O)cc1Cl	-12.8	-7.3	3.4
CCc1cc(-c2n[nH]c(C)c2-c2nc(C)cs2)c(O)cc1OCc1ccc([N+](=O)[O-])cc1	109.2*	0.8	-3.4
C[C@@H]1CN([C@H](C)CO)C(=O)c2cc(NC(=O)Nc3ccc(C(F)(F)F)cc3)ccc2O[C@H]1CN(C)S(=O)(=O)c1ccccc1	52.5	-1.2	3.3
Cc1ccc(S(=O)(=O)N(C)C[C@@H]2Oc3ccc(NS(=O)(=O)c4cn(C)cn4)cc3CC(=O)N([C@@H](C)CO)C[C@@H]2C)cc1	10.7	1.1	1.5
CCc1ccc(C(Nc2ccccn2)c2ccc3ccc(C)nc3c2O)cc1 (stereo not given)	110.0*	-0.5	nt
Cc1noc(C)c1S(=O)(=O)Nc1ccc2c(c1)C(=O)N([C@@H](C)CO)C[C@H](C)[C@@H](CN(C)Cc1ccc(C(=O)Nc3ccccc3N)cc1)O2	8.2	nt	-1.3
C[C@@H]1CN([C@H](C)CO)C(=O)Cc2cc(NC(=O)Nc3ccc(C(F)(F)F)cc3)ccc2O[C@@H]1CN(C)S(=O)(=O)c1cccs1	74.0	2.0	0.1
C[C@H](CO)N1C[C@H](C)[C@H](CN(C)S(=O)(=O)c2ccc(Cl)cc2)Oc2ccc(NC(=O)c3ccncc3)cc2CC1=O	19.4	3.8	1.1
C[C@H]1CN([C@@H](C)CO)C(=O)Cc2cc(NC(=O)Nc3ccccc3)ccc2O[C@@H]1CN(C)C(=O)Nc1ccc(C(F)(F)F)cc1	10.2	0.7	0.1
COC(=O)c1ccc(C(=O)OC)c(NC(=O)COc2ccc3oc4c(c3c2)CCCC4)c1	-8.0	-3.2	nt
CCOc1ccccc1C(=O)Nc1ccc(S(=O)(=O)Nc2nc(C)cc(C)n2)cc1	35.5	1.5	1.3
Cc1nc(SCC(=O)c2ccc(Cl)s2)c2c(C)c(C)sc2n1	8.9	1.0	-1.1
COCCCNC(=O)[C@@]1(CCS(=O)(=O)c2ccccc2)N=C(c2ccc(OCCCO)cc2)O[C@H]1c1ccccc1	nt	-8.8	nt
O=C(CSC1CC(=O)N(c2ccc(F)cc2)C1=O)Nc1ccc(Br)cc1 (stereo not given)	2.6	5.4	nt
C[C@H](CO)N1C[C@H](C)[C@@H](CN(C)Cc2ccc(Cl)c(Cl)c2)Oc2c(NC(=O)Nc3cccc4ccccc34)cccc2C1=O	115.2*	nt	-4.5
C[C@@H]1CN([C@@H](C)CO)C(=O)c2cccc(NC(=O)Nc3ccc(C(F)(F)F)cc3)c2O[C@H]1CN(C)S(=O)(=O)c1cccs1	88.1*	nt	nt
C[C@@H]1CN([C@@H](C)CO)C(=O)c2cccc(NC(=O)CCCCCC(=O)Nc3ccccc3N)c2O[C@H]1CN(C)CC1CC1	127.9*	nt	0.4
C[C@H]1CN([C@@H](C)CO)C(=O)Cc2cc(NC(=O)Cc3cn(C)c4ccccc34)ccc2O[C@@H]1CN(C)Cc1ccc(-c2ccccc2)cc1	121.9*	4.0	-1.5
COc1ccc(-c2csc3ncn(CC(=O)Nc4ccccc4)c(=O)c23)cc1	40.2	0.3	0.0
C[C@@H]1CN([C@@H](C)CO)C(=O)c2cc(NC(=O)C3CCCCC3)ccc2O[C@H]1CN(C)S(=O)(=O)c1ccc(Cl)cc1	-8.4	nt	-0.1
C[C@H]1CN([C@@H](C)CO)C(=O)c2cccc(NC(=O)Nc3ccccc3)c2O[C@@H]1CN(C)CC1CCCCC1	89.9*	nt	-3.2
C[C@H]1CN([C@@H](C)CO)C(=O)Cc2cc(NC(=O)Nc3ccc(C(F)(F)F)cc3)ccc2O[C@H]1CN(C)S(=O)(=O)c1cccs1	128.1*	-0.7	-3.5
C[C@@H]1CN([C@@H](C)CO)C(=O)Cc2cc(NC(=O)Nc3cccc4ccccc34)ccc2O[C@@H]1CN(C)Cc1ccc(C(F)(F)F)cc1	117.4*	4.1	-5.6
N=c1oc2ccc3ccccc3c2cc1C(=O)Nc1ccccc1	114.6*	nt	-0.3
SMILES	NOMO-1 viab	STK33 inh	PD-1 reverse act
C[C@@H]1CN([C@H](C)CO)C(=O)Cc2cc(NC(=O)Cn3cnnn3)ccc2O[C@H]1CN(C)S(=O)(=O)c1ccc(Cl)cc1	11.8	0.6	1.7
CC(C)NC(=O)N(C)C[C@@H]1Oc2ccc(NC(=O)CCC(F)(F)F)cc2CC(=O)N([C@H](C)CO)C[C@H]1C	22.9	0.3	nt
COc1cccc(CN(C)C[C@H]2OCc3cnnn3CCCC(=O)N([C@@H](C)CO)C[C@H]2C)c1	nt	-7.0	nt
C[C@@H]1CN([C@@H](C)CO)C(=O)Cc2cc(NC(=O)Nc3ccc4c(c3)OCO4)ccc2O[C@@H]1CN(C)Cc1ccc2c(c1)OCO2	6.1	-0.6	-1.0
C[C@H](CO)N1C[C@H](C)[C@H](CN(C)Cc2ccc(C(=O)O)cc2)Oc2ccc(NC(=O)Nc3ccc4c(c3)OCO4)cc2C1=O	-8.4	-0.2	1.4
C[C@H]1CN([C@@H](C)CO)C(=O)Cc2cc(NS(=O)(=O)c3cccs3)ccc2O[C@H]1CN(C)Cc1ccc(Oc2ccccc2)cc1	69.6	2.4	1.3
C[C@H](CO)N1C[C@H](C)[C@H](CN(C)Cc2ccc(C(=O)Nc3ccccc3N)cc2)Oc2ccc(NC(=O)CCN3CCOCC3)cc2C1=O	41.4	nt	-1.0
CC(=O)n1c(O)c(/C=C2/C=c3ccc(C)cc3=NC2=O)sc1=N	-18.6	nt	1.2
Cc1cc(C)c(C#N)c(SCC(=O)Nc2ccc(C(N)=O)cc2)n1	11.1	-2.6	nt
Cc1ccc(S(=O)(=O)Nc2ccc3c(c2)CC(=O)N([C@@H](C)CO)C[C@@H](C)[C@@H](CN(C)S(C)(=O)=O)O3)cc1	-3.8	0.9	2.6
C[C@@H]1CN([C@@H](C)CO)C(=O)Cc2cc(NC(=O)Cc3cn(C)c4ccccc34)ccc2O[C@@H]1CN(C)Cc1ccc(Oc2ccccc2)cc1	114.9*	-0.8	-5.0
CC12CC3(C)CC(C)(C1)CC(CN=Cc1ccc(O)cc1)(C2)C3	111.7*	nt	-2.4
COc1ccc(S(=O)(=O)N(C)C[C@@H]2Oc3c(NC(=O)Nc4ccc(C(F)(F)F)cc4)cccc3C(=O)N([C@H](C)CO)C[C@@H]2C)cc1	114.3*	nt	-2.1
C[C@H](CO)N1C[C@H](C)[C@H](CN(C)Cc2ccccc2)Oc2ccc(NS(=O)(=O)c3ccc(Cl)cc3)cc2C1=O	17.4	1.4	-0.3
C[C@@H]1CCCCO[C@@H](CN(C)CC2CC2)[C@@H](C)CN([C@H](C)CO)C(=O)c2cc(NC(=O)Nc3ccc(C(F)(F)F)cc3)ccc2O1	118.9*	0.7	-2.7
COc1ccc(S(=O)(=O)Nc2ccc3c(c2)C(=O)N([C@H](C)CO)C[C@H](C)[C@@H](CN(C)Cc2ccc4c(c2)OCO4)OCCCC[C@@H](C)O3)cc1	28.2	-1.3	nt
C[C@@H]1CCCCO[C@H](CN(C)CC2CCCCC2)[C@@H](C)CN([C@H](C)CO)C(=O)c2cc(NC(=O)Nc3ccccc3)ccc2O1	?	-1.0	nt
C[C@@H]1CN([C@@H](C)CO)C(=O)Cc2cc(NC(=O)Cc3cn(C)c4ccccc34)ccc2O[C@@H]1CN(C)Cc1ccccc1	36.8	1.1	-3.7
C[C@H](CO)N1C[C@H](C)[C@H](CN(C)C(=O)NC2CCCCC2)Oc2c(NC(=O)Nc3ccc(C(F)(F)F)cc3)cccc2C1=O	71.1	nt	-5.3
